From PubChem BioAssay
ELG1 DNA repair = qHTS screen for small molecules that inhibit ELG1-dependent DNA repair in human embryonic kidney (HEK293T) cells expressing luciferase-tagged ELG1; HEK293T ELG1-luciferase reporter, luminescence, 16 h; DNA damage induced by 5-fluorouridine; Potency, µM (titrated, usually from 46.1 µM), for inactives: top-dose activity change, negative = inhibition, usual class: inhibitors; 330,000 tested, 2.3% active; also: nearly all actives have a fitted effect of over 55% in size
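Overnight (16 hr) co-exposure of 2,000 cells/well to 5-fluorouridine and compound at 37 °C preceded detection. Luciferase was quantified via ONE-Glo luminescence; loss of signal denotes inhibition.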
Gal4-VP16 FLuc = VP16 counterscreen qHTS for inhibitors of ROR gamma transcriptional activity | Drosophila S2 Gal4-VP16 UAS-luciferase, luminescence, 20 h | Potency, µM (top dose mostly 53.6 µM), for inactives: at the top dose activity, negative = inhibition, hits mostly inhibitors | 310,000 tested, 3.5% active | AID 2546, 2010;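 also: Gal4-VP16 expression switched on by copper sulfate through the metallothionein promoter; nearly all actives have a fitted effect of over 50% in size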
12-LOX inh = Primary qHTS assay for inhibitors of human arachidonate 12S-lipoxygenase (ALOX12): Round 2; Polyunsaturated fatty acid lipoxygenase ALOX12 (Homo sapiens), P18054; purified 12hLO, xylenol orange hydroperoxide absorbance; Potency, µM (doses to about 108 µM), without a hit: top-dose activity change, negative = inhibition, most hits filed as inhibitors; 580,000 tested, 1.1% active
Target sequence (P18054 whole entry, looked up): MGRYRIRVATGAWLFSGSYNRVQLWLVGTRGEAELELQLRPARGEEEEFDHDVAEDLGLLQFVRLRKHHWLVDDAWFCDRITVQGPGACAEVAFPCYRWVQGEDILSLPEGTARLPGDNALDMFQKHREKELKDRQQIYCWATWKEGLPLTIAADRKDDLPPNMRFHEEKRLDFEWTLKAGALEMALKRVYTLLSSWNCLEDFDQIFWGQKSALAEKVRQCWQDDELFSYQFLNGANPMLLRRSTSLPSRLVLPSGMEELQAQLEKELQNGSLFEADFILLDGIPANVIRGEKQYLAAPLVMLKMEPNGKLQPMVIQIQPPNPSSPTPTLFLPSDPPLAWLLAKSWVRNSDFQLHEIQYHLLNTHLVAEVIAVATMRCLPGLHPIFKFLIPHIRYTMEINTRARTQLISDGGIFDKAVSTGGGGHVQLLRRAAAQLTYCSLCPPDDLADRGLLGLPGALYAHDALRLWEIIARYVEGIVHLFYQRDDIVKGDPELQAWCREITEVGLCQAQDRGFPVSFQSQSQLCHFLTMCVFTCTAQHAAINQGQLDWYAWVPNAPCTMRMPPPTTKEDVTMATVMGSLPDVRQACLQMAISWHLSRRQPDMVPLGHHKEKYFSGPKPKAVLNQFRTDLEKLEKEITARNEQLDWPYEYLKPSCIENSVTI
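Purified human 12hLO (150 nM final) in 25 mM Hepes, 0.01% Triton X-100, pH 7.0 was preincubated 15 min at room temperature with compound. Then 40 uM arachidonic acid was added, 30 min. Hydroperoxide was read by Fe-XO absorbance ratio 573/405 nm.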
RORg inh = qHTS for inhibitors of ROR gamma transcriptional activity. Nuclear receptor ROR-gamma (Mus musculus), P51450. Drosophila S2 Gal4-RORgamma UAS-luciferase reporter, 20 h. Potency, µM (series often up to 53.6 µM), without a hit: top-dose activity change, negative = inhibition, most hits filed as inhibitors. 310,000 tested, 5.4% active. AID 2551, 2010; also: nearly all actives have a fitted effect of over 60% in size
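Compounds are pin-transferred onto Drosophila Schneider cells expressing a copper-inducible Gal4–ROR gamma transactivation domain fusion. After 1 hr, copper sulfate is added to 700 uM final; luciferase is read 20 hr later.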
DT40 TDP1 CPT = qHTS for Inhibitors of human tyrosyl-DNA phosphodiesterase 1 (TDP1): qHTS in cells in presence of CPT; chicken DT40 Tdp1-/-;hTDP1 cells + 20 nM CPT, ATP luminescence, 48 h; 420,000 tested, 12% active; Potency, µM (highest dose often 46.2 µM), for the others: at the highest dose activity change, negative = growth inhibition, hits mostly inhibitors; also: nearly all actives have a fitted effect of over 55% in size
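Chicken DT40 Tdp1-/- cells stably complemented with human TDP1 were seeded at 400 cells/well in medium containing 20 nM camptothecin, exposed to pin-transferred compounds, and grown at 37 °C for at least 48 hr. Viability was read as ATP luminescence.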
TDP1 cell noCPT = qHTS for Inhibitors of human tyrosyl-DNA phosphodiesterase 1 (TDP1): qHTS in cells in absence of CPT; Potency, µM (top dose mostly 46.2 µM), without a hit: at the top dose activity change, negative = growth inhibition, most hits filed as inhibitors; DT40 Tdp1-/- hTDP1 cells, no CPT, ATP luminescence, 48 h; 420,000 tested, 15% active; also: nearly all actives have a fitted effect of over 55% in size
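Compound effects on proliferation are scored in DT40 Tdp1-/-;hTDP1 cells in the absence of CPT. ATP levels (CellTiter-Glo luminescence) are recorded after a ≥48 hr, 37 °C incubation.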
* hit, by the source's call; ? = inconclusive; / = not tested or not shown; [ ] = another dose, or the depositor's remark. This is a sample that favours compounds with a hit; in the whole collection about 15% have one here. Calls follow the shape of the dose curve; as a rule, active = well fitted curve in the direction sought with a large enough effect; inconclusive = small, poorly fitted or top-dose-only effect, or another doubt; inactive = no such curve, though single readings can be large; an effect the other way counts as inactive or inconclusive. % is scaled to controls: 0 for no effect and ±100 for the full control effect; potency is read from the fitted curve at half-maximal effect.

SMILES	ELG1 DNA repair	Gal4-VP16 FLuc	12-LOX inh	RORg inh	DT40 TDP1 CPT	TDP1 cell noCPT
CCOc1ccc(NC(=O)N2CC=C(c3c[nH]c4ccccc34)CC2)cc1	/	/	-28%	/	3.7µM*	2.3µM*
COCCN1C=C(C(=O)OC)C(c2ccccc2C(F)(F)F)C(C(=O)OC)=C1	1%	-2%	12%	19%	?	?
COCCN(Cc1cn[nH]c1-c1ccc2cc(OC)ccc2c1)C(C)C	20%	-9%	31%	5%	-2%	2%
O=C1CCCC2=C1C(c1cccs1)Nc1ccc3ncccc3c12 (centres undefined)	19%	17%	-8%	13%	16µM*	?
O=c1[nH]c(=O)n(Cc2ccccc2)c2nc(-c3ccco3)cc(C(F)(F)F)c12	14%	-17%	?	?	-3%	-19%
CCCCOc1ccc(CNn2c(C)nc3ccccc3c2=O)cc1	?	-3%	8%	36%	?	23µM*
COc1cc(F)cc(-c2ccc3c(c2)c(C#Cc2ccsc2)c(-c2cc(OC)cc(OC)c2)n3C)c1	?	/	5%	/	?	15µM*
CCN1C(=O)/C(=C/c2ccc(C)s2)SC1=Nc1ccc(OC)cc1	-18%	-10%	0%	10%	9.2µM*	9.2µM*
COc1cc(/C=N/NC(N)=O)cc(Br)c1OCc1ccccc1C	27%	1%	11%	-15%	-10%	-10%
COc1cc(/C=C/c2nc(C#N)c(NCCCn3ccnc3)o2)cc(OC)c1OC	/	/	18%	/	/	/
O=C(CSc1nc2ccccc2o1)NCC1CCCCC1	/	/	-27%	/	/	/
COC[C@@H]1CN(C(=O)c2ccn[nH]2)C[C@H]1c1ccncc1	/	/	10%	/	/	/
COc1cc2c(cc1OC)[C@H](C)N(C(=O)NCc1ccccc1)CC2	-24%	1%	10%	-3%	23µM*	7.3µM*
CC(=O)N1Cc2ccccc2CC2(CCCCN2Cc2ccncc2)C1 (centres undefined)	/	/	2%[6.33 µM]	/	/	/
COc1cc(NC(=O)CSc2nc3nc(C)c(Cc4ccccc4)c(C)n3n2)cc(OC)c1	/	/	-13%	/	21µM*	8.2µM*
Cc1ccc(C(=O)Nc2cnn(-c3ccc(C(=O)NCc4nc(-c5ccccc5)n[nH]4)cc3)c2)c(C)c1	/	/	3%	/	0.92µM*	1.8µM*
O=C(Nc1ccncc1)OCc1ccccc1	-25%	-12%	0%	3%[1.91 µM]	?	21µM*
CC1(C(=O)Nc2ccc(Cl)cc2)Cc2c(-c3cccc(C(N)=O)c3)ccnc2O1 (centres undefined)	/	/	-65%	/	3.7µM*	5.8µM*
Cc1cccc(Cn2cc(S(=O)(=O)c3ccccc3)c(=O)c3cc(F)c(N4CCOCC4)cc32)c1	/	/	3%	/	26µM*	23µM*
Cc1nn(Cc2ccc(Cl)cc2)c(C)c1NC(=O)c1noc2c1CCc1ccccc1-2	?	-20%	?	?	13µM*	13µM*
NCC(c1cccs1)c1c[nH]c2ccccc12 (centres undefined)	/	/	62%	/	/	/
N#CC1=C(Nc2ccccc2)SC=C(c2ccc(Cl)c(Cl)c2)N=C1N1CCOCC1	-24%	-10%	0%	-6%	13µM*	?
CCCOc1ccc(/C(O)=C2\C(=O)C(=O)NC2c2ccc(Cl)cc2)cc1 (centres undefined)	/	/	-62%	/	/	/
CC(=O)Nc1ccc(N(C(=O)c2ccco2)C(C(=O)NC2CCCC2)c2ccc(N3CCOCC3)cc2)cc1 (centres undefined)	-10%	9%	-19%	1%	2%	-19%
COc1nccnc1NC1CCN(S(=O)(=O)c2ccccc2)CC1	/	/	32%	/	/	/
